Consider 40 compounds from PubChem BioAssay (NCI).

Compounds without any hit were thinned out: in the full panel of roughly 83,000, 20% have a hit.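 Single-concentration screen, 48 h exposure, 96-well plates. Endpoint: percent growth. Below 10 = active.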 Unmarked numbers belong to inactive results. Activity calls are given as the source filed them.

This test relates to UACC-62 melanoma. Briefly: NCI-60 one-dose screen, 48 h (100 = growth as untreated, 0 = no growth, -100 = all killed). Conditions: 10 µM unless noted. Here is the method:
Growth inhibition of the UACC-62 human tumor cell line is measured as a screen for anti-cancer activity. Cells are grown in 96 well plates and exposed to the test compound for 48 hours. Compounds are tested at a single concentration, which is 10^-5 M for most compounds. The reported endpoint is percent growth (GI% or GIPRCNT), where numbers from 0 - 100% represent growth inhibition, and numbers from -100% - 0 represent cell death. For example, a value of 40 represents 60% growth inhibition. A value of 0 means no net growth occurred over the course of the experiment. A value of -40 indicates 40% of cells at the beginning of the experiment died by the end of the experiment. A value of -100 means all cells are dead at the end of the experiment.
NCI-60 Human Tumor Cell Lines Screen was performed using the standard one-dose NCI protocol, which is described in more detail at https://dtp.cancer.gov/discovery_development/nci-60/default.htm.
Compounds with GIPRCNT values below 10 were considered active. Activity score was based on GIPRCNT using the following formula: […]
Score is 0 for GIPRCNT values of 100 or above, 50 for GIPRCNT values of 0, and 100 for GIPRCNT values of -100.
With `C=C(C=O)[C@@H]1CC[C@]2(CO)CC[C@]3(C)[C@H](CC[C@@H]4[C@@]5(C)CCCNC(C)(C)[C@@H]5CC[C@]43C)[C@@H]12`, the growth was 83.2%.

In the case of `COC(=O)c1[nH]nc2c1C1(C(=O)N(C)c3ccccc31)C(C#N)=C(N)O2` (stereo not given), the growth was 96.1%.

With `COc1cc(/C=C2\C(=O)Nc3ccccc32)ccc1OCc1ccc(F)cc1`, the growth is 92.7%.

Take `O=C(Nc1ccc(N=Cc2c(O)[nH]c3ccccc23)cc1)Nc1nccs1`: the growth is 24.9%.

Take `CC(=O)N1C(=S)NC(=O)C1CC(C)C` (stereo not given): the growth was 93.7%.

With `Cc1ccc(-n2c(/C=C3\C(=O)Nc4ccccc43)ccc2CO)cc1`, the growth is 50.6%.

In the case of `CCCCCc1ccc(S(=O)(=O)Nc2cccc(-c3csc(NC(=O)CCCCCN4CCN(CCO)CC4)n3)c2)cc1`, the growth was 87.6%.

For the compound `CC/C(=C/c1c(O)cccc1OC)c1ccc2c(OC)cccc2[o+]1`, the growth is 90.6%.

With `Cc1cc(C)c(N2C(=O)CC(Nc3ccc(Cl)cc3Cl)C2=O)c(C)c1` (stereo not given), the growth was 91.4%.

In the case of `O=C(CN1CCN(c2cc(=O)[nH]c3ccc(F)cc23)CC1)Nc1ccc(Cl)cc1`, the growth is 47.9%.

On to `CNC(=O)c1c(NC(=O)c2cccc(C(F)(F)F)c2F)sc2c1CCC(=O)C2`, for which the growth was 7.56% (active).

As for `Cn1ccnc1C(=O)/C=C/c1ccc(NC(=O)c2ccc(F)cc2)cc1`, the growth was 49.9%.

Consider `Nc1ncc(-c2ccc3ncnc(N4CCc5cc(F)c(Cl)cc54)c3c2)cn1`, for which the growth was 22.2%.

For the compound `COc1ccc([C@H]2c3[nH]c4ccccc4c3C[C@H]3C(=O)N(C4CCN(Cc5c(Cl)cccc5Cl)CC4)CC(=O)N23)c(OC)c1`, the growth is 84.1%.

`NC(N)=Nc1ccc(Oc2cccc(Nc3ccc(Cl)cc3)c2)cn1`: the growth was 43.3%.

In the case of `C/C(=N\O)[C@H]1C[C@]23CC[C@]4(C)[C@H](CC[C@@H]5[C@@]6(C)CC/C(=N/O)C(C)(C)[C@@H]6CC[C@]54C)[C@H]2[C@H](C)C1(C)OC3`, the growth was 89.7%.

In the case of `Cc1ccc(-c2cc3nc(C(Cl)Cl)nc(-c4cccs4)n3n2)cc1`, the growth was 78.9%.

In the case of `COc1cc(/C=N/NC(=O)c2cn(C3CC3)c3c(OC)c(N4CC5CCCNC5C4)c(F)cc3c2=O)ccc1O` (stereo not given), the growth is 91.5%.

Consider `N#Cc1cccc(CN2CCC3=C(C2)C(=O)N(Cc2ccc(Cl)cc2)C2=NCCCN23)c1`, for which the growth was 25%.

Regarding `COc1cc(OC)c(S(N)(=O)=O)cc1C(C)=O`, the growth was 100%.

Take `Cc1nn(-c2ccccc2)c2ncnc(N/N=C/c3ccccc3O)c12`: the growth is -11.2% (active).

In the case of `CN1CCC(n2cc(Nc3ncc4c(=O)n(-c5c(Cl)cccc5Cl)cc(Br)c4n3)cn2)CC1`, the growth is 77.8%.

With `CC(=O)C1=C(C)NC(NNC(N)=S)=NC1c1ccccc1` (stereo not given), the growth was 93.3%.

For `O=C(CN1CCN(c2cc(=O)n(-c3ccccc3)c3ccccc23)CC1)Nc1nc(-c2ccccc2)cs1`, the growth is 63.9%.

In the case of `Cc1ccc2sc3c(c2c1)OC(N)=C(C#N)C3c1cccc(F)c1` (stereo not given), the growth was 18.3%.

`COc1ccc(C2CC(c3ccc(Nc4nc(NCCO)nc(N5CCOCC5)n4)cc3)=Nc3c(N)nc(N)nc3N2)cc1` (stereo not given): the growth was 104%.

For the compound `COc1ccc(/C=C(/C)c2ccc3ccc(OC)cc3[o+]2)c(O)c1`, the growth is 50.9%.

Turning to `COc1cc2nc(Cl)nc(Nc3cccc(C4=Nc5c(N)nc(N)nc5NC(c5ccccc5)C4)c3)c2cc1OC` (stereo not given), the growth was 91.3%.

For `O=C(Nc1nonc1-c1ccccc1)c1ccc(C(F)(F)F)cc1`, the growth was 56%.

Consider `CCOc1ccccc1NC1=C(Cl)C(=O)c2nc(C)ccc2C1=O`, for which the growth was -29.1% (active).

Consider `C=C(C=O)[C@@H]1CC[C@]2(C)[C@H](CC=C3[C@H]4[C@@H](C)[C@H](C)CC[C@]4(C(=O)OC)CC[C@]32C)[C@@]1(C)CCC#N`, for which the growth is -31.9% (active).

Regarding `Cc1ccc(-c2cc3nc(C(Cl)Cl)nc(C)n3n2)cc1`, the growth was 99.6%.

As for `CN(C)CCNC(=O)c1ccc(-c2nc3ccc4[nH]ncc4c3c3c2COCC3)cc1`, the growth is -24.7% (active).

With `CC1=NC2=NN3C(=NN2C(c2ccccc2)=C1)N=NC(c1ccc(Br)cc1)=C3c1ccc(Br)cc1`, the growth is 89.9%.

As for `Cn1ccnc1C(=O)/C=C/c1ccc(NC(=O)c2c(F)c(F)c(F)c(F)c2F)cc1`, the growth is 97.2%.

`NS(=O)(=O)c1ccc(-n2cc(-c3cccc(NC(=O)c4ccc(N5CCOCC5)c(C(F)(F)F)c4)c3)nn2)cc1`: the growth is 30.5%.

Consider `Nc1nc(-c2cccc([N+](=O)[O-])c2)c(N=Nc2ccccc2)s1`, for which the growth is 64%.

Regarding `C#CC(=O)N(c1ccc(OC)cc1OC)C(C(=O)NCC(=O)OCC)c1cccs1` (stereo not given), the growth was 82.6%.

Regarding `C=C(C=O)[C@@H]1CC[C@]2(C)[C@H](C(=O)C=C3[C@H]4C[C@](C)(C(=O)OC)CC[C@]4(C)CC[C@]32C)[C@@]1(C)CCC#N`, the growth is -19% (active).

`N/C(=N\C(N)=N\c1nc2ccccc2s1)c1ccc(C(F)(F)F)cc1`: the growth is 97.8%.
